HT1080 IDH1KD tx – qHTS for induction of synthetic lethality in tumor cells producing 2HG: qHTS for the HT-1080-IDH1KD cell line; AID 686971, 2013; HT-1080 IDH1 knockdown viability, ATP luminescence, 48 h; Potency, µM (series often up to 46.1 µM), for inactives: at the highest dose activity, negative = toxicity, hits mostly cytotoxic; hit rate 2% among 360,000;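 note: potency is the fitted concentration of half-maximal effect; 0% = DMSO wells and -100% = cell-free medium wells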
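HT-1080-IDH1KD cells (IDH1 knocked down), 750/well in RPMI with 5% FBS, treated with compound 48 h at 37 degrees C. Viability by CellTiter-Glo luminescence, normalised to DMSO and no-cell wells; concentration-response curves classed.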
HT1080NT lethal – qHTS for induction of synthetic lethality in tumor cells producing 2HG: qHTS for the HT-1080-NT fibrosarcoma cell line. HT-1080-NT fibrosarcoma viability, CellTiter-Glo ATP luminescence, 48 h. Potency, µM (doses to about 46.1 µM), for the others: at the top dose activity, negative = less viability, most hits filed as cytotoxic. hit rate 1.6% among 360,000. AID 686970, 2013;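 note: NT is the 2HG producing partner of a matched IDH1 knockdown line; potency is the fitted concentration of half-maximal effect; 0% = DMSO-treated cells and -100% = media-only wells without cells; nearly all actives have a fitted effect of over 55% in size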
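Viability of the 2HG-overproducing fibrosarcoma line after 48 hours of compound exposure at 37 degrees C was determined by luminescence with CellTiter-Glo, and concentration-effect curves were then fitted and categorized.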
IL-1B inflam inh – qHTS for Inhibitors of Inflammasome Signaling: IL-1-beta AlphaLISA Primary Screen; THP-1 LPS/ATP IL-1B secretion, AlphaLISA, 16 h; active compounds read low; activity change, % at 57.5 µM; AID 743279, 2014; hit rate 4.7% among 360,000; in the data active = activity change below about -50%; inconclusive = mostly about -30% to -49%
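Secreted IL-1B measured by AlphaLISA bead assay after 16 h compound exposure of THP-1 cells; compounds (final up to 57.5 uM) added 1 h before LPS (250 ng/mL) and ATP (1.25 mM) stimulation; lower signal means less secretion.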
DT40 TDP1 CPT – qHTS for Inhibitors of human tyrosyl-DNA phosphodiesterase 1 (TDP1): qHTS in cells in presence of CPT; chicken DT40 Tdp1-/-;hTDP1 cells + 20 nM CPT, ATP luminescence, 48 h; Potency, µM (doses to about 46.2 µM), without a hit: at the top dose activity change, negative = growth inhibition, most hits filed as inhibitors; hit rate 12% among 420,000; note: potency is the fitted concentration of half-maximal effect; nearly all actives have a fitted effect of over 55% in size
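Chicken DT40 Tdp1-/- cells stably complemented with human TDP1 were seeded at 400 cells/well in medium containing 20 nM camptothecin, exposed to pin-transferred compounds, and grown at 37 °C for at least 48 hr. Viability was read as ATP luminescence.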
DT40 TDP1 no CPT – qHTS for Inhibitors of human tyrosyl-DNA phosphodiesterase 1 (TDP1): qHTS in cells in absence of CPT; Potency, µM (highest dose often 46.2 µM), for the others: top-dose activity change, negative = growth inhibition, actives largely listed as inhibitors; hit rate 15% among 420,000; AID 686978, 2013; DT40 Tdp1-/- hTDP1 cells, no CPT, ATP luminescence, 48 h; note: potency is the fitted concentration of half-maximal effect; nearly all actives have a fitted effect of over 55% in size
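Readout: luminescence from CellTiter-Glo after 30 min in the dark at RT. Cells: DT40 Tdp1-/- with stable hTDP1, 400/well. Exposure: compounds alone, ≥48 hr, 37 °C.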
The depositor's hits bear a star; ? = inconclusive; . = no result shown; [ ] = another dose, or the depositor's remark. Sampled rows, rich in hits. Any-hit rate of the full collection: about 19%. Unless noted, calls come from the whole dose curve; as a rule, active = well fitted curve in the direction sought with a large enough effect; inconclusive = small, poorly fitted or top-dose-only effect, or another doubt; inactive = no such curve, though single readings can be large; an effect the other way counts as inactive or inconclusive. Unless noted, % is set by controls: 0 for no effect and ±100 for the full control effect.

SMILES	HT1080 IDH1KD tx	HT1080NT lethal	IL-1B inflam inh	DT40 TDP1 CPT	DT40 TDP1 no CPT
c1nc(NCc2ccc3c(c2)OCO3)c2[nH]cnc2n1	-9.5%	3.7%	.	?	?
CC(=O)Nc1ccc2[nH]c(C)cc(=O)c2c1	2.9%	-2.8%	14.5	8.4%	-25.7%
COc1cccc(-c2ccc(NC(=O)C3CCCN(Cc4cnn(C)c4C)C3)cc2)c1 (stereo not given)	?	?	-14.9	?	?
CCOC(=O)c1c(C)oc2nc(C)nc(N3CCN(c4ccc(C)cc4C)CC3)c12	.	.	.	-7.7%	?
O=C(COC(=O)CNC(=O)c1ccccc1)NC12CC3CC(CC(C3)C1)C2	-3.2%	-2.6%	-6.6	-26.6%	-27.4%
Oc1ccc(Cl)c2cccnc12	-25.3%	-6.8%	-29.8	1.84µM*	1.84µM*
COc1ccc(C(=O)Nc2ccc(Cl)c(S(=O)(=O)Nc3ccccc3OC)c2)cc1	?	-3.2%	-1.4	?	?
CC(C)NC(=S)NC(=O)/C=C/c1ccc(F)cc1	2.0%	-3.4%	-53.3*	20.6µM*	14.6µM*
CNc1nc(Oc2ccc3sc(C)nc3c2)c2sccc2n1	?	-14.7%	21.2	20.6µM*	20.6µM*
Cc1ccc(Cn2cnc3c(oc4ccccc43)c2=O)cc1	.	.	.	-3.9%	-21.4%
COc1ccc(NC(=O)C2(C)CCCN(C(C)C)C2)cc1F (stereo not given)	16.1%	19.7%	-1.8	-12.3%	-6.1%
O=C(Nc1ccc2nc(SCC(=O)N3CCCC3)sc2c1)c1cccc(F)c1	.	.	.	20.6µM*	14.6µM*
O=S(=O)(NCc1ccc(Cl)cc1)c1ccc2[nH]c3c(c2c1)CCCC3	.	.	.	?	5.8µM*
COc1ccc(-c2cc3nc(-c4ccccc4)cc(N4CCN(C(=O)c5ccoc5)CC4)n3n2)cc1	-12.8%	-12.8%	-23.3	?	8.2µM*
COc1ccc(C(=O)N2CCN(c3ccccc3Cl)CC2)cc1S(=O)(=O)NC1CC1	-8.9%	-13.6%	-23.8	?	4.11µM*
O=C(CSc1nc2c(c(C(F)(F)F)n1)CCc1ccccc1-2)NCc1ccccc1	2.7%	7.2%	32.4	?	25.9µM*
O=C(Nc1ccc2ccccc2c1)N1CCCN(CCOc2ccccc2)CC1	5.5%	-8.3%	-2.9	4.61µM*	4.11µM*
O=C(Cn1c2ccccc2c(=O)c2ccccc21)Nc1cccc(F)c1	-6.7%	-2.6%	13.1	16.4µM*	?
O=C(NC1CCCCC1)c1nc(-c2c(F)cccc2F)oc1-c1ccccc1	22.7%	15.1%	-14.2	23.1µM*	25.9µM*
COc1ccccc1NC(=O)CCc1nnc2ccc(N3CCN(C)CC3)nn12	9.9%	1.0%	-8.1	-12.8%	17.9%
CC1=C(c2ccc(Cl)cc2)S(=O)(=O)N=C1N1CCN(c2cccc(C)c2C)CC1	.	.	.	-19.1%	-30.0%
O=C(NCc1ccccc1CN1CCCC1)c1cc2cc(Cl)ccc2o1	-7.3%	-19.4%	-23.5	18.4µM*	?
CCOC(=O)N1CCN(CCC(=O)Nc2cccc(F)c2)CC1	.	.	.	-10.9%	2.9%
Cc1cccc(CNC(=O)c2ccc(-c3nc(CS(=O)(=O)c4ccccc4)c(C)o3)cc2)c1	.	.	.	-27.6%	?

Screens as filed in PubChem BioAssay.
